Laboratory results: the supplement of paper PMC10849652
Of roughly 7,900 targets only a part is listed; those with a hit were picked by preference. About 0.6% of all pairs of compound and target were hits. Unmarked numbers belong to inactive results.

What was measured:
Test in all cases: log2 fold change, soluble protein after heating vs DMSO (PISA); higher = thermal stabilisation; K562 cells, 10 uM, 30 min; active = over 0.2 and 3.5 SD of the protein, either way, in both replicates (recomputed)
[1] = compound: CS(=O)(=O)c1ccc(-c2cnc(N)c(C(=O)Nc3ccccc3)n2)cc1
Procedure, shortened: (§1)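 Aliquots of K562 cells (2×10^6 cells/mL) treated with 10 μM compound for 30 min were heated for 3 min over 48°C-58°C. After pooling and extraction in PBS with 0.5% NP-40 at 4°C, soluble protein from a 21,000xg, 90 min spin was quantified by TMTpro 16plex LC-MS/MS with channel sums equalised. Thermal stability is expressed against control samples, from duplicates, as a log2 fold change.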

crizotinib = compound: C[C@@H](Oc1cc(-c2cnn(C3CCNCC3)c2)cnc1N)c1c(Cl)ccc(F)c1Cl [crizotinib]
Procedure, shortened: as §1

[2] = compound: C[C@@H]1COCCN1C2=NC(=NC(=C2)C3(CC3)S(=O)(=O)C)C4=C5C=CNC5=CC=C4
Procedure, shortened: as §1

[3] = compound: C[C@H](C1=CC=C(C=C1)C(=O)NC2=C3C=CNC3=NC=C2)N
Procedure, shortened: as §1

duvelisib = compound: C[C@H](Nc1ncnc2nc[nH]c12)c1cc2cccc(Cl)c2c(=O)n1-c1ccccc1 [duvelisib]
Procedure, shortened: as §1

gandotinib = compound: Cc1cc(Nc2cc(CN3CCOCC3)c3nc(C)c(Cc4ccc(Cl)cc4F)n3n2)n[nH]1 [gandotinib]
Procedure, shortened: as §1

tozasertib = compound: Cc1cc(Nc2cc(N3CCN(C)CC3)nc(Sc3ccc(NC(=O)C4CC4)cc3)n2)n[nH]1 [tozasertib]
Procedure, shortened: as §1

[4] = compound: Cc1cc(SCc2sc(-c3ccc(C(F)(F)F)cc3)nc2C)ccc1OCC(=O)O
Procedure, shortened: as §1

doramapimod = compound: Cc1ccc(-n2nc(C(C)(C)C)cc2NC(=O)Nc2ccc(OCCN3CCOCC3)c3ccccc23)cc1 [doramapimod]
Procedure, shortened: as §1

ispinesib = compound: Cc1ccc(C(=O)N(CCCN)[C@@H](c2nc3cc(Cl)ccc3c(=O)n2Cc2ccccc2)C(C)C)cc1 [ispinesib]
Procedure, shortened: as §1

Sequence of UniProt Q9Y5L4 (Q9Y5L4 whole entry, looked up): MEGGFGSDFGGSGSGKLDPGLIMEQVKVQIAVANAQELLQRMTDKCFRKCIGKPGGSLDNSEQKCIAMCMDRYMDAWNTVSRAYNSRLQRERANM
Sequence of UniProt Q8WVK2 (Q8WVK2 whole entry, looked up): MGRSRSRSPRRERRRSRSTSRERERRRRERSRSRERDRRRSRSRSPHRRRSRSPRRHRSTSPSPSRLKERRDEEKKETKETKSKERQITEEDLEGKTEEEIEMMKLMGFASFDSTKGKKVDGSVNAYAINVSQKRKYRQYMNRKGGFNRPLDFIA
Sequence of UniProt P50225 (P50225 whole entry, looked up): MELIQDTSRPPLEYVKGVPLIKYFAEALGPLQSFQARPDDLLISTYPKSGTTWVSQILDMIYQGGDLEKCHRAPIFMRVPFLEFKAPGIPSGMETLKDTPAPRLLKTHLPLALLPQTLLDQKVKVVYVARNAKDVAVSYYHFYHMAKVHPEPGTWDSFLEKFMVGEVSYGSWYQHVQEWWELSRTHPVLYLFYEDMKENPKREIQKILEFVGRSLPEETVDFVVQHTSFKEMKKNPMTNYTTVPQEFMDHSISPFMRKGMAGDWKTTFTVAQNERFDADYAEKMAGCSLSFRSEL
Sequence of UniProt Q7L7X3 (Q7L7X3 whole entry, looked up): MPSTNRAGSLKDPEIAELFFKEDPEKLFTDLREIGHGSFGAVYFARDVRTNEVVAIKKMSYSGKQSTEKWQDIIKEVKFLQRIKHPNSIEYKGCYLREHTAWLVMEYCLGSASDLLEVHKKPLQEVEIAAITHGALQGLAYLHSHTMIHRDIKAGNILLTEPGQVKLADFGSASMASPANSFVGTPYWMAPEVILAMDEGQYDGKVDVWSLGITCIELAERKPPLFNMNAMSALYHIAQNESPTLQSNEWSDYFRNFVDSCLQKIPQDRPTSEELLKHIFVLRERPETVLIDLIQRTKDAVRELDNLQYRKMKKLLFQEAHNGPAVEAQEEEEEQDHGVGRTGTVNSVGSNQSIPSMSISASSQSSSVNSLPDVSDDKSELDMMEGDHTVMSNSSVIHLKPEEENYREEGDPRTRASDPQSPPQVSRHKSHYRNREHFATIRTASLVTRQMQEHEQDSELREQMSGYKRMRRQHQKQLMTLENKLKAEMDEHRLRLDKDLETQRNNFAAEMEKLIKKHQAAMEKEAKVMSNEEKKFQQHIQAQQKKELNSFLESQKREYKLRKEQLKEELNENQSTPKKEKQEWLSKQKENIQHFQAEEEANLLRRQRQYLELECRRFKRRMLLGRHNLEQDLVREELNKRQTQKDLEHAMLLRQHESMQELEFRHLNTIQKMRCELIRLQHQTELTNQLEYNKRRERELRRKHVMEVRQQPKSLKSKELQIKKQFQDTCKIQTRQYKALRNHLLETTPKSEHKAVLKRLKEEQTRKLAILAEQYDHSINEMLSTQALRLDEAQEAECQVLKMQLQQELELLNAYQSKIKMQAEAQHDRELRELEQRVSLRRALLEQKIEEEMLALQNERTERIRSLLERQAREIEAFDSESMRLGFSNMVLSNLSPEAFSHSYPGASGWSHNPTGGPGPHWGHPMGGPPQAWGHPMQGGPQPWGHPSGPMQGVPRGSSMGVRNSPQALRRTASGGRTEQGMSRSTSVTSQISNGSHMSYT
Sequence of UniProt Q05519 (Q05519 whole entry, looked up): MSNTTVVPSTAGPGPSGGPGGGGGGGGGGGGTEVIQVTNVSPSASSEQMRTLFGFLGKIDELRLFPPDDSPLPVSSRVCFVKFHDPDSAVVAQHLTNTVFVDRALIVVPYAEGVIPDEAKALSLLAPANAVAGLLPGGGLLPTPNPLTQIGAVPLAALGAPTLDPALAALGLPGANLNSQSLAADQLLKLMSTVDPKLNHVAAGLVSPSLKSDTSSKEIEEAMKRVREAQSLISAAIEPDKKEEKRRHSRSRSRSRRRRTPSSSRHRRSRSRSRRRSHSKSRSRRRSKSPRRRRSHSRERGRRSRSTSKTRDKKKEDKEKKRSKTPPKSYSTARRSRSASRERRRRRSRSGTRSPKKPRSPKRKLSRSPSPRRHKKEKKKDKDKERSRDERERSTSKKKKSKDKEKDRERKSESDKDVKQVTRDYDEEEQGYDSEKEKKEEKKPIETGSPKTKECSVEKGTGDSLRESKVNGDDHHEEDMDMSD
Sequence of UniProt A6NHR9 (A6NHR9 whole entry, looked up): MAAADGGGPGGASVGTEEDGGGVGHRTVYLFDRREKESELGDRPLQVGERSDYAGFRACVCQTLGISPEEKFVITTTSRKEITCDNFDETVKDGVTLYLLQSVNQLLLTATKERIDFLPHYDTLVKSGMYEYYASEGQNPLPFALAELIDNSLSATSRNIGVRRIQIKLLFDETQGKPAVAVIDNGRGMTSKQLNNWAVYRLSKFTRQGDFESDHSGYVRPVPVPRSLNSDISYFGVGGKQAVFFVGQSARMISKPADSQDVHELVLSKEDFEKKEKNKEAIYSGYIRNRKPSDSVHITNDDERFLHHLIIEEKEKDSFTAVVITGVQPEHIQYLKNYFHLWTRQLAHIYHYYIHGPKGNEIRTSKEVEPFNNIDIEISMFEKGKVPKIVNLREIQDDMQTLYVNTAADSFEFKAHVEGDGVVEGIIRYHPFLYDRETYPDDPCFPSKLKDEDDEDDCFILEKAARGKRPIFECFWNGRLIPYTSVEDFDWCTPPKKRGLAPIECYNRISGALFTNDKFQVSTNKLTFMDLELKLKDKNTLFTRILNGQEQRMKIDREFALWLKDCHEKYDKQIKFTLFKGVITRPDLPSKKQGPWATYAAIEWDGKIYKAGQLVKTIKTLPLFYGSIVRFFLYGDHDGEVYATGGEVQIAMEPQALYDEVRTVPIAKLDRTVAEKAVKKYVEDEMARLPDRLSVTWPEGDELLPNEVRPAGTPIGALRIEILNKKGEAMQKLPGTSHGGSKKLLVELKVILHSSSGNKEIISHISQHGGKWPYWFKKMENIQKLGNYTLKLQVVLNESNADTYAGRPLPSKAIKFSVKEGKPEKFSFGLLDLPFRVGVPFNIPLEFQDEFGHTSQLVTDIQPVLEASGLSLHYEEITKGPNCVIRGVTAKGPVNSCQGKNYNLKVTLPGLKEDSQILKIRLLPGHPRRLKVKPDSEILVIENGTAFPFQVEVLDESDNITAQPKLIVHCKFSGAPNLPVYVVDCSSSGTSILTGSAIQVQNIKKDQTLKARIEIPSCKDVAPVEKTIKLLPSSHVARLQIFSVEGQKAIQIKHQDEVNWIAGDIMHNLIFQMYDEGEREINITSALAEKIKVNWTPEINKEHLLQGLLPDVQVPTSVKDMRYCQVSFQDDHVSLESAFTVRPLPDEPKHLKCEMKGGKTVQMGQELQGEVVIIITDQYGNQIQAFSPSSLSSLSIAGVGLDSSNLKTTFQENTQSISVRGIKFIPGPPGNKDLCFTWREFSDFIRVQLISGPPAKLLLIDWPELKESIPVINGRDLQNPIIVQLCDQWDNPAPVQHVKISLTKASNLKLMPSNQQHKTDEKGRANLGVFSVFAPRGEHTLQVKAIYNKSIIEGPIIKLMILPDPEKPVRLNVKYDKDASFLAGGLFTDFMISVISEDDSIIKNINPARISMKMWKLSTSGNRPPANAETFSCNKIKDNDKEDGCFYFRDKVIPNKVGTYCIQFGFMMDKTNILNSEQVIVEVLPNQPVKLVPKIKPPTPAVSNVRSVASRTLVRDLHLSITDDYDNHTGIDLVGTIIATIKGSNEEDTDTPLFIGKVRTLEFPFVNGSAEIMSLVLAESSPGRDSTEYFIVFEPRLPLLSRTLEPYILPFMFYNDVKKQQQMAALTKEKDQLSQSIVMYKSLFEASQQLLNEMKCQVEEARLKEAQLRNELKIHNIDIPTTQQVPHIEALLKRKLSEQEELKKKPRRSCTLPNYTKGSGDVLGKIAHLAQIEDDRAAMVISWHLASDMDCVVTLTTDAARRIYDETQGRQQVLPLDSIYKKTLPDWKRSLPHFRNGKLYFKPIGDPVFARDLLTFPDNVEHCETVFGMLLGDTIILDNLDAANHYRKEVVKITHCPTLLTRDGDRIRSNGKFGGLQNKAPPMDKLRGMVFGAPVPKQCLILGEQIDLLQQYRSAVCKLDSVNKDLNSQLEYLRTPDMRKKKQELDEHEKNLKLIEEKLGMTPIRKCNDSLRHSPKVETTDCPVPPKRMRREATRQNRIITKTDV
Sequence of UniProt O60493 (O60493 whole entry, looked up): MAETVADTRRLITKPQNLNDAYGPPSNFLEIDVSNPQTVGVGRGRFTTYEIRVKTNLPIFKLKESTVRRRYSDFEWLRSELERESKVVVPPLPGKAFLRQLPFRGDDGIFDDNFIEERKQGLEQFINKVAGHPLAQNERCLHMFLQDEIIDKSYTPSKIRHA
Sequence of UniProt Q16385 (Q16385 whole entry, looked up): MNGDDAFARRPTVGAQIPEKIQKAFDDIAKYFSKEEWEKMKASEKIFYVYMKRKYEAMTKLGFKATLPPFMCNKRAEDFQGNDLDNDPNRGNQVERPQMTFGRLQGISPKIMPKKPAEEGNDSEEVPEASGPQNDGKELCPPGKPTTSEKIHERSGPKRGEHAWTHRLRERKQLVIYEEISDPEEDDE
Sequence of UniProt Q8NEW0 (Q8NEW0 whole entry, looked up): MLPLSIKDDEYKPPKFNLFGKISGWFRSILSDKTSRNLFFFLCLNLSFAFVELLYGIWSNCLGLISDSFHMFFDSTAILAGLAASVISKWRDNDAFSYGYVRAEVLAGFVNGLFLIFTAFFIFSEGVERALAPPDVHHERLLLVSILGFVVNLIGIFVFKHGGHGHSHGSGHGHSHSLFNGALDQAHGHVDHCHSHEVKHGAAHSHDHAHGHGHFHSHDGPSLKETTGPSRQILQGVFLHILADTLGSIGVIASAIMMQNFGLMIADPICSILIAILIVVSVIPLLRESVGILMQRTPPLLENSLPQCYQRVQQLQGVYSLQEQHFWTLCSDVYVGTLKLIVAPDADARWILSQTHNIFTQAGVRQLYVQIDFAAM

Target	log2 fold change [1]	log2 fold change (crizotinib)	log2 fold change [2]	log2 fold change [3]	log2 fold change (duvelisib)	log2 fold change (gandotinib)	log2 fold change (tozasertib)	log2 fold change [4]	log2 fold change (doramapimod)	log2 fold change (ispinesib)
TARBP1 (UniProt Q13395)	0.076	0.016	0.028	-0.074	-0.046	-0.075	-0.018	0.038	-0.004	0.026
SYMPK (UniProt Q92797)	-0.031	-0.189	0.046	-0.026	0.077	-0.155	0.054	0.235	-0.09	-0.023
SLC30A7 (UniProt Q8NEW0)	-0.01	0.014	-0.022	-0.048	0.081	-0.348 (active)	-0.05	-0.007	-0.057	-0.016
SNX9 (UniProt Q9Y5X1)	0.013	-0.077	-0.009	0.003	-0.039	-0.054	-0.015	0.115	-0.009	-0.074
SMCHD1 (UniProt A6NHR9)	-0.019	-0.065	-0.041	-0.104	0	0.064	0.007	0.104	0.059	-0.149
SNRNP27 (UniProt Q8WVK2)	0.002	0.038	-0.069	0.072	0.041	0.013	-0.084	-0.065	-0.056	-0.119
TAOK1 (UniProt Q7L7X3)	-0.002	-0.035	0.011	-0.08	-0.012	-0.029	-0.027	0.023	0.021	-0.001
SULT1A1 (UniProt P50225)	-0.019	0.065	0.065	-0.073	-0.101	-0.029	0.006	0.035	0.016	-0.018
SLC25A42 (UniProt Q86VD7)	-0.054	0.028	0.015	-0.055	0.005	0.09	-0.021	-0.003	-0.004	0.054
SLC30A10 (UniProt Q6XR72)	0.11	0.192	0.178	-0.001	0.079	-0.078	-0.062	-0.046	0.035	0.077
SSX2 (UniProt Q16385)	-0.024	0.062	0.05	0.053	0.036	-0.003	0.031	-0.009	-0.043	-0.029
TIMM13 (UniProt Q9Y5L4)	-0.047	0.051	0.151	-0.115	0.079	-0.002	0.038	0.006	0.039	0.12
SNX3 (UniProt O60493)	-0.035	-0.106	0.062	0.048	-0.385 (active)	-0.164	-0.023	0.085	0.04	-0.141
STARD3 (UniProt Q14849)	0.017	-0.36 (active)	0.194	-0.043	0.065	0.098	-0.06	-0.015	0.043	-0.559 (active)
SRSF11 (UniProt Q05519)	-0.037	0.015	0.045	-0.277 (active)	0.021	-0.068	0.004	0.067	-0.015	0.08
